# In PubChem BioAssay AID493243 (Broad Institute, 2011):
# Calls of active or inactive are those of the source. The rule behind the calls is not given here.
# Assay: GFP fluorescence signal inhibitors, dose response, artefact control, biochemical, plate reader, dry powder (AID 493243)
# Details: GFP fluorescence counter-screen
smiles,measurement,value
CCn1nc(/C=C/c2ccccc2)nc2c(=O)n(C)c(=O)nc1-2,AC50,221 nM (active)
